Source: PubChem BioAssay (several laboratories)
This is a sample that favours compounds with a hit; in the whole collection about 4.6% have one here.
NALP3 yeast inh – NALP3 inflammasome inhibitors in reconstituted yeast, primary screen, luminescence, uHTS; inhibition, % at 10 µM; 330,000 compounds, 0.39% hits; Yeast reconstituted NLRP3/ASC/caspase-1, beta-gal luminescence, 24 h;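 active means inhibition of 50% or more; inactive means inhibition below 50%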;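 further: plate controls were induced DMSO wells for no effect and uninduced yeast grown without galactose for full effect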
PfHsp90 set2 – growth inhibition of PfHsp90-expressing yeast, primary screen, antimalarial PfHsp90 inhibitor project, S. cerevisiae, BacTiter-Glo luminescence, single point, set 2 | BacTiter-Glo ATP, 48 h; yeast lacking PDR1 and PDR3 efflux regulators | inhibition, % at 9.4 µM | 310,000 compounds, 0.32% hits | AID 504621, 2011;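 active means every replicate shows inhibition above about 80%, whatever the replicate mean, limit read from the data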;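 further: 0% = DMSO neutral controls and 100% = 20 µM radicicol positive controls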
tim10-1 inh – growth inhibitors of tim10-1 mutant yeast, primary screen, luminescence, uHTS. inhibition, % at 20 µM. 330,000 compounds, 2.2% hits. AID 463190, 2010. S. cerevisiae tim10-1 ts strain growth, BacTiter-Glo, 24 h;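 active means inhibition of at least 40%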;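 further: mutant grown at 25 °C; 0% = DMSO wells with yeast and 100% = wells holding no yeast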
SKKanGAS inh – S. pyogenes SKKanGAS growth inhibitors in kanamycin, primary screen, streptokinase expression inhibitor project, SKKanGAS strain, BacTiter-Glo luminescence | 6 h | inhibition, % at 7.5 µM | 300,000 compounds, 1.3% hits;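 active means mean replicate score, as percent of positive control median, at least 50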;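 further: strain carries kanamycin resistance gene driven by streptokinase promoter and grows in 40 µg/ml kanamycin; loss of luminescence reflects streptokinase promoter inhibition or plain growth inhibition; 0% = median of DMSO wells and 100% = positive control at its reference dose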
TIM10 inh – growth inhibitors of isogenic TIM10 control yeast, primary screen, counter-screen for tim10-1 yeast inhibitor project, luminescence, uHTS | inhibition, % at 10 µM | S. cerevisiae TIM10 strain growth, BacTiter-Glo luminescence, 24 h | 330,000 compounds, 1.4% hits;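 active means inhibition of 40% or more at the single tested concentration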;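 further: wild-type TIM10 isogenic control strain grown at permissive 25 °C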
tim23-1 inh – growth inhibitors of tim23-1 mutant yeast, primary screen, luminescence, uHTS; S. cerevisiae tim23-1 growth, BacTiter-Glo luminescence, 24 h; inhibition, % at 20 µM; 330,000 compounds, 1.3% hits;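 active means growth inhibition of the mutant yeast at or above 50%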;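 further: temperature-sensitive mutant grown at 25 °C; plate controls were DMSO-treated mutant yeast for no effect and medium wells lacking yeast for full effect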
tim10-1 confirm – growth inhibitors of tim10-1 mutant yeast, confirmation, single concentration, luminescence, S. cerevisiae. inhibition, % at 20 µM. S. cerevisiae tim10-1 ts strain growth, BacTiter-Glo, 24 h. shares compounds with tim10-1 inh. 7,400 compounds, 56% hits;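 active means inhibition of yeast growth at or above a set limit in either of two repeat tests at 20 µM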;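 further: tim10-1 mutant grown at permissive 25 °C to find synthetic lethal compounds; 0% = DMSO yeast wells and 100% = medium wells without yeast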
tim10 confirm – growth inhibitors of wild-type TIM10 yeast, confirmation, counter-screen for tim10-1 synthetic lethality project, single concentration, luminescence, S. cerevisiae | shares compounds with TIM10 inh | S. cerevisiae tim10 strain growth, BacTiter-Glo luminescence, 24 h | 4,600 compounds, 63% hits | inhibition, % at 10 µM;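 active means inhibition of yeast growth at or above a set limit in either of two replicates at 10 µM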;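 further: this counterscreen used the strain with wild-type TIM10; 0% = yeast with DMSO and 100% = medium wells lacking yeast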
tim23-1 confirm – tim23-1 mutant yeast growth inhibitors, confirmation, luminescence, single concentration. shares compounds with tim23-1 inh. S. cerevisiae tim23-1 growth, BacTiter-Glo luminescence, 24 h. inhibition, % at 20 µM. 4,400 compounds, 83% hits. AID 463218, 2010;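 active means inhibition above about 39% in either of two replicate wells at 20 µM, limit read from the data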;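 further: temperature-sensitive tim23-1 mutant grown at 25 °C; 0% = DMSO wells with yeast and 100% = medium wells without yeast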
* marks the source's active call; other numbers are inactive results; . = not tested or not shown.

SMILES	NALP3 yeast inh	PfHsp90 set2	tim10-1 inh	SKKanGAS inh	TIM10 inh	tim23-1 inh	tim10-1 confirm	tim10 confirm	tim23-1 confirm
CCC[C@@H]1Cc2ccccc2N1C(C)=O	12.8	1.9	2.3	.	-7.8	8.1	.	.	.
COc1ccc(-c2cc(C(F)(F)F)nc(SCC(=O)N3CCOCC3)n2)cc1OC	10.9	4.8	9.2	-1.1	-6.7	15.0	.	.	.
O=C(Cc1ccccc1)Nc1nc(-c2cccs2)cs1	21.9	-20.9	35.8	28.4	25.4	34.2	.	.	.
CCOc1ccc(C(=O)/C=C/c2cn(CN3CCN(C)CC3)c3ccccc23)cc1	37.4	-11.3	40.2*	.	38.9	67.8*	20.1	.	51.0*
O=C(Nc1nc2c(Br)cccc2s1)C1CC1	-0.6	24.4	46.2*	-0.6	19.9	79.8*	36.4*	.	75.7*
CC1CCCCN1c1nc(-c2ccncc2)nc2ccccc12 (stereo unspecified)	1.0	8.0	47.0*	11.2	52.8*	53.1*	43.5*	41.1*	52.8*
COc1ccccc1C/C(N)=N/OC(=O)COc1cccc(C)c1C	-1.8	-11.6	63.2*	12.9	52.7*	70.0*	67.8*	46.3*	61.7*
O=C(Cn1nc(Cl)nc1Cl)c1cc2ccccc2oc1=O	-29.2	11.3	59.3*	4.5	57.0*	71.9*	52.9*	43.5*	68.9*
CC(=O)NC(=S)Nc1ccc([N+](=O)[O-])cc1C	16.4	11.4	-0.7	-0.2	-0.1	-0.7	.	.	.
COc1ccc(NC(=O)CSc2nncc3ccccc23)cc1	30.3	5.5	-20.0	-10.4	11.1	2.3	.	.	.
O=C(O)CCCNC(=O)c1ccccn1	-3.4	-7.6	4.4	-0.8	-0.8	9.9	.	.	.
O=C(/C=C/c1ccc(O)cc1)c1ccc(O)cc1O	5.6	1.6	32.8	8.8	30.3	32.0	.	.	.
COc1cccc(CSc2nc3ccccc3cc2C=O)c1	41.4	-10.5	49.4*	13.2	46.2*	71.2*	44.1*	53.0*	77.7*
CCc1cc2c(=O)nc3n(c2s1)Cc1ccccc1/C3=C(/O)c1ccccc1Cl	16.9	3.0	59.5*	25.9	34.7	65.8*	41.9*	.	40.2*
CC(C)(C)N=Cc1c(O)ccc2oc3c(c12)CCCC3	8.7	-14.4	41.5*	33.8	34.3	63.3*	33.4*	.	63.6*
COc1cc(S(=O)(=O)N2CCN(c3ccccc3)CC2)ccc1Cl	2.4	-18.8	-3.3	1.7	3.4	13.0	.	.	.
Clc1ncnc2scc(C3COc4ccccc4O3)c12 (stereo unspecified)	15.9	6.5	52.7*	22.9	29.9	51.5*	31.4	.	30.5
CCCN(c1nc(C)cc(OC)n1)S(=O)(=O)c1ccccc1	-8.2	-33.3	43.9*	4.5	33.7	50.7*	18.4	.	39.9*
COc1ccc2c(c1)CC/C2=N\OC(=O)c1ccccc1C	37.3	15.2	42.9*	16.9	72.6*	69.9*	31.0	86.8*	75.0*
O=C(c1ccc(Cl)cc1)C(CN1CCCC1)c1ccccc1 (stereo unspecified)	23.6	-49.6	61.6*	-8.0	46.3*	56.8*	26.1	51.0*	6.5
O=c1c2ccccc2c(-c2cccc(C(F)(F)F)c2)nn1-c1ccccc1	8.8	-29.2	14.8	1.2	-22.3	34.5	.	.	.
CCOc1cc(/C=C2\SC(=NC)N(C)C2=O)cc(Cl)c1OC(C)=O	6.7	-11.3	21.6	10.7	-16.1	20.2	.	.	.
N/C(=N\OC(=O)c1ccco1)c1ccc(Br)cc1	4.6	-26.9	58.2*	2.3	55.8*	61.6*	53.7*	50.6*	76.2*
Cc1ccc(NC(=O)CSc2nnnn2C2CCCC2)cc1S(=O)(=O)N1CCOCC1	-5.7	-7.4	6.8	.	6.3	15.5	.	.	.
Cc1ccc(Cl)c2sc(NC(=O)C3=COCCO3)nc12	2.8	-14.9	61.4*	2.1	41.9*	72.0*	51.2*	41.1*	54.5*
SMILES	NALP3 yeast inh	PfHsp90 set2	tim10-1 inh	SKKanGAS inh	TIM10 inh	tim23-1 inh	tim10-1 confirm	tim10 confirm	tim23-1 confirm
Cc1nc2ccc(NC(=O)c3cccc(S(=O)(=O)N4CC(C)OC(C)C4)c3)cc2s1 (stereo unspecified)	12.7	2.0	10.4	-3.5	6.5	7.6	.	.	.
COCCN(Cc1nc(-c2ccc(-c3ccccc3)cc2)oc1C)C(C)C	23.7	18.5	15.0	3.0	3.1	26.6	.	.	.
CSc1ccc(N=Nc2c(C)[nH]n(C)c2=O)cc1	40.7	-11.2	29.2	16.9	11.7	26.2	.	.	.
CC(=O)C(=Cc1cn(-c2ccccc2)nc1-c1ccccc1)C(C)=O	4.7	-10.2	67.1*	.	56.8*	82.4*	68.0*	52.6*	83.2*
Cc1noc2ncnc(Sc3ccc(Cl)cc3)c12	36.7	.	50.7*	-1.8	30.6	58.3*	56.8*	.	49.5*
Cc1csc(NC(=O)c2cc3c(s2)CCCCC3)n1	-8.3	22.7	46.0*	14.3	41.7*	57.1*	38.7*	36.8*	49.2*
O=C(COC(=O)c1ccccn1)NCCc1ccc(Cl)cc1	-4.5	.	4.7	.	0.9	1.9	.	.	.
COc1cccc(NC(=O)c2cc3ccccc3o/c2=N\O)c1	35.3	8.9	-18.0	7.5	13.7	47.4	.	.	.
O=C(NC(=S)NC1CCCCC1)c1ccccc1[N+](=O)[O-]	5.0	-14.7	45.4*	0.4	21.0	62.8*	25.7	.	48.5*
O=C(CSc1ncn[nH]1)Nc1cc(S(=O)(=O)N2CCCC2)ccc1Cl	10.6	12.4	12.1	-2.0	10.2	2.6	.	.	.
Nc1ccc2nn(-c3cc([N+](=O)[O-])ccc3O)nc2c1	1.7	-69.9	51.3*	34.1	28.3	58.3*	37.8*	.	52.8*
Cc1ccc(C2/C(=C(\O)c3ccc4c(c3)OCCO4)C(=O)C(=O)N2CC2CCCO2)cc1 (stereo unspecified)	20.6	14.7	-2.7	.	-3.6	0.0	.	.	.
